Reference: PubChem BioAssay AID463173 (ICCB-Longwood Screening Facility, Harvard Medical School, 2010)
About 1,700 (3.3%) of roughly 52,000 compounds were called active. Rule as the data show it: active = survival mostly below about 52% (no sharp cut-off); inactive = mostly above about 56%. What follows is part of a selection rich in actives, with near analogues and random picks from the rest.

Each molecule was assayed on Wild type (assay: S. aureus survival, RN4220 and DeltatarO strains – OD600, teichoic acid synthesis inhibitors, primary screen (AID 463173)). Settings: S. aureus RN4220 wild type/DeltatarO growth, OD600, 18 h, active compounds read low, screened at 18.75 µg/mL (by protocol).

How did the survival turn out when `CS(=O)(=O)NCCc1csc2nc(-c3ccccc3)nn12` was run?
The survival was -4% (active).

How did the survival turn out when `Cc1ccc(OC(=O)c2cc(-c3ccc(Cl)cc3)on2)c(C)c1` was run?
The survival was 93% (inactive).

`Cc1ccccc1NC(=O)c1c(NC(=O)C(F)(F)F)sc2c1CCCCC2` was tested. Which survival did it give?
The survival was 1% (active).

For `COc1ccc(-c2noc(CN(C(C)C)S(=O)(=O)c3ccc(Br)cc3)n2)cc1`, which survival is on record?
The survival was 81% (inactive).

How did the survival turn out when `O=C(CSc1nnc(-c2ccccc2Br)n1-c1ccccc1)c1ccc(F)cc1` was run?
Its survival is 4% (active).

With `CCOC(=O)c1cnc2ccc(OC)cc2c1NCCc1ccccc1` as the molecule, how does the survival read?
Its survival is 0% (active).

For `Cc1ccc(N2CC(NC(=O)Cc3cccs3)CC2=O)cc1C` (configuration not stated), which survival is on record?
Its survival is 19% (inactive).

With `COc1ccc(C(C)=O)cc1CSc1nc(NCc2ccccc2)c2ccccc2n1` as the molecule, how does the survival read?
Its survival is 85% (inactive).

How did the survival turn out when `Cc1ccc(NC(=O)c2ccccc2Br)c(C(=O)c2ccccc2)c1` was run?
The survival was 25% (inactive).

With `O=C(CCSCc1ccc(Cl)cc1)NCc1ccc(F)cc1Cl` as the molecule, how does the survival read?
Its survival is 79% (inactive).

How did the survival turn out when `COc1ccc(Br)cc1C1Sc2ccccc2NC2=C1C(=O)c1ccccc12` (configuration not stated) was run?
The survival was 41% (inactive).

`CCOc1cccc(C2Nc3ccccc3-c3cc(C)nn32)c1O` (configuration not stated) was tested. Which survival did it give?
The survival was 145% (inactive).

How did the survival turn out when `COc1ccc(S(=O)(=O)n2nc(C)c(S(=O)(=O)N3CCCCC3)c2C)cc1` was run?
The survival was 63% (inactive).

How did the survival turn out when `Cc1oc(-c2ccc(C(=O)NCCc3ccc(Cl)cc3)cc2)nc1CSc1ccccc1` was run?
The survival was 59% (inactive).

With `Cc1ccc(NC(=O)CSc2nc3ccccc3n2CC(=O)N2CCC(C)CC2)cc1C` as the molecule, how does the survival read?
Its survival is -1% (active).

`COC(=O)c1c(NC(=O)c2cc3nc(-c4ccc(Br)cc4)cc(C(F)(F)F)n3n2)sc2c1CCCC2` was tested. Which survival did it give?
The survival was 82% (inactive).

How did the survival turn out when `COc1cccc(Nc2nc(-c3ccccc3)c3cc(C)ccc3n2)c1` was run?
Its survival is 9% (active).

With `CC1CCN(c2nc3c(-c4cccc(Br)c4)nnn3c3ccccc23)CC1` as the molecule, how does the survival read?
Its survival is 85% (inactive).

Which survival does the source give for `Cc1ccc(CNC(=O)C(C)n2ccc3cc(S(=O)(=O)N4CCCC4)ccc32)cc1` (configuration not stated) here?
Its survival is 66% (inactive).

With `Cc1cc(C)cc(Nc2ncnc3sc4c(c23)CCCC4)c1` as the molecule, how does the survival read?
The survival was -3% (active).

How did the survival turn out when `CCc1ccc(N2CCn3c2nc2c3c(=O)n(CCCc3ccccc3)c(=O)n2C)cc1` was run?
The survival was 88% (inactive).

For `COC(=O)c1cc2oc(C)cc2n1Cc1c(C)cc(C)cc1C`, which survival is on record?
The survival was 33% (inactive).

`COc1ccccc1N1CCN(C(=O)c2cc(-c3ccc(F)cc3)on2)CC1` was tested. Which survival did it give?
The survival was 73% (inactive).

How did the survival turn out when `CCOc1ccc(OCC)c(NS(=O)(=O)c2ccc3[nH]c(=O)ccc3c2)c1` was run?
The survival was 0% (active).

With `Cc1ccc(-c2nc3ccccc3o2)cc1NC(=O)c1cccc2c(Cl)cccc12` as the molecule, how does the survival read?
Its survival is 62% (inactive).

How did the survival turn out when `COc1ccc(C(=O)N(Cc2ccc(N(C)C)cc2)Cc2ccco2)cc1Cl` was run?
The survival was 81% (inactive).

For `COC(=O)c1ccc(Nc2ncnc3c2cnn3C)cc1`, which survival is on record?
Its survival is 81% (inactive).

Which survival does the source give for `Cc1nn(S(=O)(=O)c2ccccc2)c(C)c1S(=O)(=O)N1CCC(C)CC1` here?
The survival was 81% (inactive).

`O=C(NCc1ccccc1)c1cc(Sc2cccc(Cl)c2)nc2ccccc12` was tested. Which survival did it give?
Its survival is 78% (inactive).

Which survival does the source give for `COC(=O)c1sccc1S(=O)(=O)N(CC(=O)Nc1ccc(C)c(F)c1)c1ccc(C)c(C)c1` here?
The survival was -1% (active).

Which survival does the source give for `CCOC(=O)c1cnc2cc(F)c(F)cc2c1Nc1ccccc1O` here?
Its survival is 169% (inactive).

For `O=c1c2c([nH]n1-c1ccccc1)CCCC2`, which survival is on record?
The survival was 123% (inactive).

With `Cc1nc2cc(C(=O)NCCC3=CCCCC3)ccc2n1-c1ccc(Br)cc1` as the molecule, how does the survival read?
The survival was 75% (inactive).

Which survival does the source give for `O=C(Cn1cc(SCc2ccccc2)c2ccccc21)N1CCCCCC1` here?
Its survival is 83% (inactive).

Which survival does the source give for `CCN(C(=O)/C=C/c1cc(OC)c(OC)c(OC)c1)C1CCCCC1` here?
Its survival is 107% (inactive).

With `COc1ccccc1OC(C)C(=O)Nc1cccc(-c2nc3ccccc3s2)c1` (configuration not stated) as the molecule, how does the survival read?
Its survival is 29% (inactive).

`COc1ccccc1-c1nc(SCC(=O)c2ccccc2)n[nH]1` was tested. Which survival did it give?
The survival was 77% (inactive).

How did the survival turn out when `COC(=O)c1ccc(NC(=O)CCCC(=O)OCC(=O)c2ccc(Cl)cc2)cc1` was run?
The survival was 87% (inactive).

`CC(C)CC(=O)Nc1ccc(C(=O)OCc2cc(=O)n3nc(C4CCCCC4)sc3n2)cc1` was tested. Which survival did it give?
The survival was 47% (inactive).

How did the survival turn out when `Cc1ccccc1OCC(=O)NCCN1CCCC1` was run?
Its survival is 113% (inactive).

With `CCOCCc1nn2c(=O)cc(COC(=O)c3ccccc3OC)nc2s1` as the molecule, how does the survival read?
Its survival is 78% (inactive).

With `CCOc1ccc(CNC(=O)CS(=O)(=O)c2cccc3nsnc23)cc1` as the molecule, how does the survival read?
Its survival is 126% (inactive).

With `CCCN(C(=O)CCc1nc(-c2ccc(C)cc2)no1)c1ccc(OCC)cc1` as the molecule, how does the survival read?
The survival was 0% (active).

`O=C(CCc1nnc2n(Cc3ccccc3Cl)c(=O)c3ccccc3n12)Nc1ccc(F)c(F)c1` was tested. Which survival did it give?
The survival was 89% (inactive).

How did the survival turn out when `COc1ccccc1N1CCN(c2ncc3c(n2)CCN(Cc2ccccc2F)C3)CC1` was run?
Its survival is 67% (inactive).

How did the survival turn out when `CCc1ccc2occ(CC(=O)Nc3c(C(=O)c4ccccc4)oc4ccccc34)c2c1` was run?
The survival was 104% (inactive).

With `CC1CCCN(c2ccc(C(=O)NCc3ccccc3)cn2)C1` (configuration not stated) as the molecule, how does the survival read?
The survival was 103% (inactive).

How did the survival turn out when `O=C(Nc1ccccc1F)C(Cc1ccccc1)n1cccc1` (configuration not stated) was run?
Its survival is 85% (inactive).

With `CCCCc1nc2ccccc2n1CC(=O)N(COCC)c1c(C)cccc1CC` as the molecule, how does the survival read?
The survival was -1% (active).

With `Cc1ccc2nc(Cl)c3cc(C(=O)NCCCN(C)Cc4ccccc4)sc3c2c1` as the molecule, how does the survival read?
The survival was -3% (active).

`COc1ccc2cc3cc(C(=O)NCc4ccc(C)cc4)oc3nc2c1` was tested. Which survival did it give?
The survival was 89% (inactive).

With `Cc1cc(Nc2cccc(C(F)(F)F)c2)nc2ccc(NC(=O)Cc3ccc(Cl)cc3)cc12` as the molecule, how does the survival read?
The survival was 78% (inactive).

Which survival does the source give for `CCC(=O)Nc1ccc(-c2nc3ncccc3o2)cc1C` here?
Its survival is 85% (inactive).

`COc1ccccc1NC(=O)c1sc2cccc(Cl)c2c1Cl` was tested. Which survival did it give?
The survival was 71% (inactive).

`C=Cc1ccc(CN2C(=O)N(c3cccc(Cl)c3)S(=O)(=O)c3ccccc32)cc1` was tested. Which survival did it give?
Its survival is 57% (inactive).

With `CCOC(=O)c1cccc(NC(=O)CCn2nc(C)c3c(C)n(-c4ccccc4)nc3c2=O)c1` as the molecule, how does the survival read?
The survival was 73% (inactive).

For `COc1ccc(NC(=O)Cn2cnc3ccc(S(=O)(=O)N4CCC(C)CC4)cc3c2=O)cc1Cl`, which survival is on record?
Its survival is 158% (inactive).

Which survival does the source give for `CC1C(=O)Nc2ccc(S(=O)(=O)Nc3ccccc3Br)cc2NC1=O` (configuration not stated) here?
Its survival is 89% (inactive).

`CC1CCCN(c2nc(-c3ccccc3O)nc3ccccc23)C1` (configuration not stated) was tested. Which survival did it give?
The survival was -3% (active).

`Cc1oc(-c2cccc(Cl)c2)nc1CS(=O)(=O)CC(=O)NCc1ccccc1Cl` was tested. Which survival did it give?
The survival was 75% (inactive).

Which survival does the source give for `COc1ccc(Nc2ncc3c(n2)CCN(Cc2ccc(Br)s2)C3)c(OC)c1` here?
Its survival is 127% (inactive).

`CCn1c2ccccc2c2cc(CN3CCN(Cc4cccc(Cl)c4)CC3)ccc21` was tested. Which survival did it give?
Its survival is 0% (active).
